FLuc inh: Firefly luciferase inhibition profiling of diverse chemical library using quantitative high-throughput screening | AID 1347043, 2019 | 76,000 compounds, 2.5% hits | purified P. pyralis luciferase, luminescence, biochemical | Luciferin 4-monooxygenase (Photinus pyralis), P08659 | Potency, µM (top dose mostly 115 µM), most hits filed as inhibitors; also: nearly all actives have a fitted effect of over 65% in size
Target sequence (P08659 whole entry, looked up): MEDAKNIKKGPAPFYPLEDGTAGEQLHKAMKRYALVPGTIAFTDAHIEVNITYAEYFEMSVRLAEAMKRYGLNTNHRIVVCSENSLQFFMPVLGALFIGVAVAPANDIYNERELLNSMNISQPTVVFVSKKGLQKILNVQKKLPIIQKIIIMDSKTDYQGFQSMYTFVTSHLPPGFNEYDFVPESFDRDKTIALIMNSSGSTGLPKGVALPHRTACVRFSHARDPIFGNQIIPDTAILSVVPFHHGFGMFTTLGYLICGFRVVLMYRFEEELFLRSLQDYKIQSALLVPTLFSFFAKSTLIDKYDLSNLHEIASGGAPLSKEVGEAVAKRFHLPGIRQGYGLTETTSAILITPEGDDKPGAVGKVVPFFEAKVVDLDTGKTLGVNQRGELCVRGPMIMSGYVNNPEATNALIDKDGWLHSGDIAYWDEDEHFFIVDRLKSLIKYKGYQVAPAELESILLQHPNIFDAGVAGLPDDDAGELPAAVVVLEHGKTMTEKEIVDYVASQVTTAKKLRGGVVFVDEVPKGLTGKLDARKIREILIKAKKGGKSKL
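Luminescence read by CCD imager after adding enzyme (10nM final) to wells holding compound, titrated in qHTS. Substrates 10uM each D-luciferin and ATP; buffer 50mM Tris acetate pH 7.5, 10mM Mg acetate, Tween-20, BSA.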
NPR1 antag: Natriuretic polypeptide receptor (hNpr1) antagonism - Primary qHTS | 76,000 compounds, 1.6% hits | HEK293 hNpr1 GloSensor cGMP, ANP-stimulated luminescence | Atrial natriuretic peptide receptor 1 (Homo sapiens), P16066 | Potency, µM (series often up to 46.3 µM), without a hit: top-dose activity change, negative = inhibition, hits mostly inhibitors; calls by dose curve; also: nearly all actives have a fitted effect of over 60% in size
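HEK293 cells stably expressing human Npr1 and cGMP GloSensor pGS-40F, loaded 2 h with 2% GloSensor reagent, given compound 30 min at room temperature. Luminescence read before and 20 min after 0.1 nM hNppA.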
HEK cytotox: Cytotoxic Profiling in HEK 293 Cell Line of Diverse Libraries Using Quantitative High-Throughput Screening. HEK 293 viability, ATP luminescence (CellTiter-Glo), 48-72 h. Potency, µM (doses to about 115 µM), without a hit: at the highest dose activity change, negative = cytotoxicity, actives largely listed as inhibitors. 94,000 compounds, 6.6% hits. AID 1345083, 2018; also: nearly all actives have a fitted effect of over 60% in size
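CellTiter-Glo luminescence (cellular ATP) was read after 48 or 72 hr of compound exposure at 37 degree Celsius. Cells were HEK 293 plated at 250 cells/well.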
3T3 cytotox: Cytotoxic Profiling in NIH 3T3 Cell Line of Diverse Libraries Using Quantitative High-Throughput Screening; NIH 3T3 viability, CellTiter-Glo ATP luminescence, 48-72 h; Potency, µM (top dose mostly 96.7 µM), for inactives: at the top dose activity change, negative = cytotoxicity, hits mostly inhibitors; 94,000 compounds, 4.3% hits; AID 1345082, 2018; also: nearly all actives have a fitted effect of over 55% in size
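ATP-dependent luminescence (CellTiter-Glo) served as the viability signal for NIH 3T3 cells treated with compound for 48 or 72 hr at 37 °C.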
* = called active by the depositor; i = inactive; ? = inconclusive; . = no result given; ! = not active in a repeat; [ ] = another dose, or the depositor's remark. A selection: hits, their analogues and other compounds. The true share with any hit is near 11%. Unless noted, calls follow the shape of the dose curve; as a rule, active = well fitted curve in the direction sought with a large enough effect; inconclusive = small, poorly fitted or top-dose-only effect, or another doubt; inactive = no such curve, though single readings can be large; an effect the other way counts as inactive or inconclusive. % is scaled to controls: 0 for no effect and ±100 for the full control effect; potency is read from the fitted curve at half-maximal effect.

SMILES	FLuc inh	NPR1 antag	HEK cytotox	3T3 cytotox
O=C(CNC(=O)c1cccc(-c2ccc(C(F)(F)F)cc2)c1)NCc1ccccc1F	.	.	22.4µM*	?
O=C(c1ccc(C(F)(F)F)cc1)N1CCCC2(CN[S+](=O)([O-])c3cccnc3N2)C1 (centres undefined)	.	.	-2.6%	-11.2%
O=C(NCCN1CCOCC1)c1nc2sccn2c1-c1ccc(C(F)(F)F)cc1	.	.	-14.1%	-28.9%
COCc1cc(=O)n(CC(=O)Nc2cc(OC)ccc2OC)c(N2CCOCC2)n1	i	-9.4%	-6.9%	-6.7%
O=C(NCCc1ccccc1)N1CC(Oc2ccccc2-c2nc(-c3ccccc3)no2)C1	?	-4.6%	22.4µM*	28.2µM*
O=C(Nc1ccc(Cl)cc1)N1CCN(Cc2ccccc2-c2cccnc2)CC1	.	.	?	35.5µM*
CC1(C(=O)N2CCOc3c(O)cc(-c4cccc(Cl)c4)cc3C2)CCCO1 (centres undefined)	i	-22.7%	44.7µM*	?
OCC1COCCN(Cc2csc(-c3ccc(C(F)(F)F)cc3)n2)C1 (centres undefined)	?	-26.2%	?	?
COc1ccccc1C(=O)NCCn1ccn2nc(-c3ccc(C)c(C)c3)cc2c1=O	i	-4.3%	-25.8%	-26.8%
CN(Cc1cccc(-n2cccn2)c1)Cc1nc(-c2cccs2)no1	i	-8.1%	79.4µM*	-23.6%
CCN(Cc1noc(C)n1)C(=O)C1CCC(=O)N(Cc2cccc(F)c2)C1 (centres undefined)	i	-2.5%	-12.7%	-7.5%
CN(C)C(=O)c1nc(-c2ccccc2)c2ccccn12	i	-0.9%[70.6 µM]	?	?
Cc1ccccc1C(=O)NC1CCCN(c2ccnc3ccnn23)C1 (centres undefined)	.	.	?	-24.1%
Fc1ccccc1-c1noc(NCc2ccccc2)n1	28.2µM*	-7.9%	?	?
C#CCNC(=O)c1nc(-c2cccc(F)c2)c2cnccn12	i	-26.8%[70.6 µM]	63.1µM*!	?
Cc1ccc(-c2cccc(CN3CCCC3C(=O)NCc3cccc(C(F)(F)F)c3)c2)cc1Cl (centres undefined)	.	.	39.8µM*	39.8µM*
CN(C)C1(CC2CC2)CCN(Cc2cccc(F)c2)CC1	.	.	-4.3%	-29.2%
Cc1ccc(-c2cccc(CN3CCCC(c4nc5ccc(F)cc5c(=O)[nH]4)C3)c2)c(C)c1 (centres undefined)	i	-5.1%	31.6µM*!	39.8µM*
c1cc(-c2nnc3n2CCN(Cc2ccsc2)C3)ccn1	.	.	i	-12.0%
c1ccc(CN2CCC[C@H]2c2nc(-c3ccc(-n4ccnc4)nc3)no2)cc1	i	-3.3%[70.6 µM]	89.1µM*	?
CC(C)N1C(=O)CO[C@H]2CCN(Cc3ccccc3)CC[C@@H]21	i	?	?	?
O=C(c1ccc(C(F)(F)F)cc1)N1CCCC(C(=O)N2CCC(N3CCCC3=O)CC2)C1 (centres undefined)	.	.	-2.0%	-14.5%
CC(C)(C)c1cc(C[C@H]2CNCC[C@H]2CC(=O)Nc2nccs2)no1	i	4.6%[70.6 µM]	100µM*	?
Cc1noc(C)c1-c1cc(-c2cccc(N3CCOCC3)c2)cn2cncc12	i	-8.4%[70.6 µM]	?	17.8µM*
COc1ccc(-c2noc([C@@H]3Cc4nc[nH]c4CN3Cc3ccc(CO)o3)n2)cc1	39.8µM*	-4.7%[70.6 µM]	-24.5%[172 µM]	-25.1%[138 µM]
SMILES	FLuc inh	NPR1 antag	HEK cytotox	3T3 cytotox
O=C(NC1CCN(CCn2nc3n(c2=O)CCCC3)C1)c1ccccc1 (centres undefined)	.	.	-1.2%	-9.6%
COc1ccc(N2CC3CCC(C2)N3Cc2ccc(C#N)cc2)cc1	.	.	-27.9%	-20.7%
COc1ccc(-c2noc(Nc3ccc(OC)cc3OC)n2)cc1	25.1µM*	-1.5%	?	-29.4%
COc1ccc(C(C)NC(=O)c2noc(-c3ccccc3F)n2)cc1OC (centres undefined)	i	-15.6%	-23.8%	?
O=C(NCc1cccc(F)c1)C1CCCCN1Cc1ccc(-c2cccs2)cc1 (centres undefined)	.	.	20µM*	28.2µM*
O=C(NC1CCCN(c2ccc3nnc(-c4ccccc4)n3n2)C1)c1ccccc1 (centres undefined)	.	.	35.5µM*	28.2µM*
COc1ccccc1-c1ccc(CN2CCC(NC(=O)Nc3ccccc3F)C2)cc1 (centres undefined)	.	.	28.2µM*	15.8µM*
Cc1ccc(C2Cn3cnc(C(=O)N4CCC(C(=O)NCc5ccccc5C)CC4)c3CO2)cc1 (centres undefined)	?	-2.6%	-1.9%	2.0%
CCn1ccc(C(=O)N2CCC(Cc3ncc(C)n3CCOC)CC2)n1	i	-1.6%	i	-6.7%
Cc1noc(-c2ccc(OC(F)(F)F)cc2)c1C(=O)NCCCc1ccccc1	i	1.6%	70.8µM*	?
COC1CCN(C(=O)Cc2c[nH]c3ncc(-c4ccccc4)cc23)CC1	?	-3.0%[70.6 µM]	-1.3%[172 µM]	?
O=C(c1nnn2c1COC(c1ccc(Cl)cc1)C2)N1CCN(C(=O)C2(c3ccccc3)CC2)CC1 (centres undefined)	i	?	22.4µM*	28.2µM*
Cc1cc(C(=O)Nc2ccc([C@H]3OCC(=O)N(C)[C@@H]3CO)cc2)n(C)n1	i	-10.7%[70.6 µM]	-21.5%[172 µM]	-19.8%[138 µM]
COc1ccc(CC(=O)NCCNC(=O)c2ccc(-c3cccc(C(F)(F)F)c3)cc2)cc1	.	.	25.1µM*	-24.5%
Cc1ccc2nc3n(c2c1)[C@@H](CNS(=O)(=O)Cc1ccccc1)COC3	i	?	?	?
CCNc1ccnc(NC2CCCc3c2cnn3-c2ccc(C)c(C)c2)n1 (centres undefined)	?	2.8%	39.8µM*	28.2µM*
COCC(=O)N1CCC(Oc2nccnc2N(C)C)C1 (centres undefined)	i	-3.6%	-6.1%	-21.6%
Clc1cccc(-c2cnc3n2C[C@H](CNCc2ccccc2)OC3)c1	i	-3.7%[70.6 µM]	?	79.4µM*
CCCCn1c(=O)c(C(=O)N2CCN(C(=O)NC3CCCC3)CC2)nc2cccnc21	.	.	4.7%	-17.4%
CC(C)(C)c1ccnc(N[C@H]2CO[C@H]3[C@@H]2OC[C@@H]3NC(=O)NCc2ccccc2)n1	i	-23.1%[70.6 µM]	89.1µM*	?
O=C(Nc1ccc(Cl)cc1)NC1CCCN(c2ccc3nnc(-c4ccccc4)n3n2)C1 (centres undefined)	.	.	-18.9%	-17.2%
O=C(NCCOc1ccccc1)c1nc2c(o1)CCN(Cc1ccc3[nH]ccc3c1)CC2	i	?	70.8µM*	?
COc1ccccc1Nc1ccnc(N2CCC(NC(=O)Cc3cccc(Cl)c3)CC2)n1	.	.	?	31.6µM*
